# According to PubChem BioAssay (NCATS):
# Inconclusive results are not listed. Where a call stands in place of a potency, no number is given. The source made the active and inactive calls. Calls come from the whole dose curve; as a rule, active = well fitted curve in the direction sought with a large enough effect; inconclusive = small, poorly fitted or top-dose-only effect, or another doubt; inactive = no such curve, though single readings can be large; an effect the other way counts as inactive or inconclusive.
# System: not listed separately
# Test: Confirmation and Secondary Assay for Modulators of Hemoglobin Beta Chain Splicing at IVS2 705 locus (AID 930);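 note: HeLa cells stably expressing the EGFP-705 splicing reporter; GFP fluorescence per well restored by corrected splicing of the IVS2-705 intron in EGFP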
# Details: HeLa EGFP-705 splicing reporter, GFP fluorescence, 48 h; series mostly up to 46.1 µM
# In short: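 Splice-correction reporter: EGFP cDNA split by beta-globin intron 2 bearing the 705 mutation, stably in HeLa. Compound incubation 2 days, 37C; fluorescent objects 5-250 µm summed per well.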
row,SMILES,outcome
1,NC1C(O)OC(CO)[C@@H](O)[C@@H]1O[C@H]1O[C@@H](C(=O)O)C(O)C(O)C1O (some centres undefined),inactive
2,CC(CCC(=O)O)C1CCC2C3C(=O)CC4CC(=O)CC[C@@]4(C)C3CC(=O)[C@]12C (some centres undefined),inactive
3,Cc1onc(-c2c(Cl)cccc2Cl)c1C(=O)NC1C(=O)N2C1SC(C)(C)C2C(=O)O (centres undefined),inactive
4,C=C1C([C@@]2(C)C(OC(C)=O)CC(=O)O[C@@](C)(COC(C)=O)C2CC(=O)OC)C(OC=O)C(OC(=O)C(O)C(C)CC)[C@]2(C)C(c3ccoc3)CC(=O)C12O (some centres undefined),inactive
5,C=C1C(=O)C23C(O)C1CCC2[C@]12COC3(O)C(O)C1C(C)(C)CC[C@H]2O (some centres undefined),inactive
6,CC1CCC2C(C)(C)C3CC12CC[C@]3(C)O (some centres undefined),inactive
7,C=C1C(=O)OC2C1CC/C(C)=C/CCC1(C)OC21 (centres undefined),inactive
8,O=C1C=CC2=C3c4cc(O)c(O)cc4C[C@]3(O)COC2=C1,inactive
9,COc1ccc(-c2cc(=O)c3cc(OC)ccc3o2)cc1,inactive
10,Nc1ncnc2c1[nH]c(=O)n2C1CC(O)C(CO)O1 (centres undefined),inactive
11,COc1cc2ccc(=O)oc2c(OC)c1OC,inactive
12,COc1ccc2c(=O)ccoc2c1,inactive
13,COC(=O)CC1C(C)(C)C(=O)C2CC3C4=CC(=O)OC(c5ccoc5)[C@]4(C)CCC3[C@@]1(C)C2=O (some centres undefined),inactive
14,O=c1[nH]cnc2c1ncn2C1CC(O)C(CO)O1 (centres undefined),inactive
15,O=C(O)/C=C/C=C/c1ccccc1,inactive
16,Cc1cc(O)cc(=O)o1,inactive
17,O=C1OC(C(O)CO)C(O)=C1O (centres undefined),inactive
18,O=C(O)c1cc2ccccc2[nH]1,inactive
19,Nc1ncnc2c1nc(Br)n2C1OC(CO)C(O)C1O (centres undefined),inactive

# Biological target: Ubiquitin carboxyl-terminal hydrolase 1 (Homo sapiens) (UniProt O94782)
# Sequence (O94782 whole entry, looked up): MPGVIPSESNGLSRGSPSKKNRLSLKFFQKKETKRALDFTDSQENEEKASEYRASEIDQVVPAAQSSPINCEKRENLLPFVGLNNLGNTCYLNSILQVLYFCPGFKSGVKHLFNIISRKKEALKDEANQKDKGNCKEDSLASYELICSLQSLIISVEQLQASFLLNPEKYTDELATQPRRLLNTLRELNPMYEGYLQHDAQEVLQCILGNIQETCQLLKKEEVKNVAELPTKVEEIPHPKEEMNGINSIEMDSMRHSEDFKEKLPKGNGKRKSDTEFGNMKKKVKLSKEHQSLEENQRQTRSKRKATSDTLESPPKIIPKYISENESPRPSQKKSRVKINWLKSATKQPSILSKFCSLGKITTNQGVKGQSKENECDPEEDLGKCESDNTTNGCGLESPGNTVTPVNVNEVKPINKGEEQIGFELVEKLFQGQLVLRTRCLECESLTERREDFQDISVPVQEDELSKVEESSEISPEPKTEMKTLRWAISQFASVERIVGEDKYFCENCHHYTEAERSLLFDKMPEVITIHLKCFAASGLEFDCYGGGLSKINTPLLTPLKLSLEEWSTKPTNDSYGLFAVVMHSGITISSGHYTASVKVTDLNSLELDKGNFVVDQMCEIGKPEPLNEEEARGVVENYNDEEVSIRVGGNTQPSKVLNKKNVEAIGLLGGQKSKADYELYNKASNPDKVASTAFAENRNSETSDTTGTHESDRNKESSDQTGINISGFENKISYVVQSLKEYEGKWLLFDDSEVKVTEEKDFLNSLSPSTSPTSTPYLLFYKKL
# Test: Inhibitors of USP1/UAF1: Pilot qHTS (AID 504865); note: nearly all actives have a fitted effect of over 35% in size; note: potency is the fitted concentration of half-maximal effect
# Details: purified USP1/UAF1, Ub-rhodamine cleavage fluorescence; series mostly up to 114 µM
# In short: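 In 50mM HEPES pH 7.8 containing 0.5mM EDTA, 1mM TCEP, 0.1 mg/ml BSA and 0.01% Tween-20, 1nM USP1/UAF1 is exposed to compound for 15 min, then Ub-Rho (150nM final) is added and fluorescence is read over time.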
row,SMILES,Potency
1,CS(C)(=O)=O,inactive
2,COc1ccc(-c2coc3cc(OC)cc(OC)c3c2=O)cc1,inactive
3,Cc1cc(O)c(C)c(O)c1C(=O)O,inactive
4,CC1O[C@@H](O[C@@H]2C(O)C[C@H](O[C@@H]3C(O)C[C@@H](OC4CC[C@@]5(C)C6CC[C@]7(C)C(C8=CC(=O)OC8)CC[C@@]7(O)C6CC[C@@H]5C4)OC3C)OC2C)CC(O)[C@H]1O (some centres undefined),inactive
5,O=C(O)C(S)[C@@H](S)C(=O)O (some centres undefined),inactive
6,Nc1nc2c(ncn2C2CC(O)C(CO)O2)c(=O)[nH]1 (centres undefined),inactive
7,COc1ccc(C2COc3c(ccc(O)c3OC)C2)c(OC)c1O (centres undefined),inactive
8,CN(N=O)C(=O)N[C@H]1C(O)C(O)C(CO)O[C@@H]1O (some centres undefined),inactive
9,CC1/C=C/C=C/C=C/C=C/C=C/C=C/C=C/C(OC2OC(C)C(O)C(N)C2O)CC2O[C@@](O)(CC(O)CC(O)C(O)CCC(O)CC(O)CC(=O)OC(C)[C@H](C)C1O)CC(O)C2C(=O)O (some centres undefined),56.2 µM (active)
10,COC(=O)c1c(C)cc(O)cc1O,inactive
11,CC1c2cccc(O)c2C(O)=C2C(=O)[C@]3(O)C(O)=C(C(N)=O)C(=O)C(N(C)C)C3C(O)C21 (some centres undefined),inactive
12,COc1cc(C(C)=O)cc(OC)c1O,inactive
13,CC(=O)OC(C)(C)C1Cc2cc3ccc(=O)oc3cc2O1 (centres undefined),inactive
14,NC(=O)c1ccc[n+]([C@@H]2OC(COP(=O)([O-])OP(=O)(O)OCC3OC(n4cnc5c(N)ncnc54)C(O)C3O)C(O)C2O)c1 (some centres undefined),inactive
15,C[C@]12CCC(=O)C=C1CCC1C2C(O)C[C@]2(C)C1CC[C@]2(O)C(=O)COC(=O)CCC(=O)O (some centres undefined),inactive
16,NC1C(O)OC(CO)[C@@H](O)[C@@H]1O[C@H]1O[C@@H](C(=O)O)C(O)C(O)C1O (some centres undefined),inactive
17,CC(CCC(=O)O)C1CCC2C3C(=O)CC4CC(=O)CC[C@@]4(C)C3CC(=O)[C@]12C (some centres undefined),inactive
18,Cc1onc(-c2c(Cl)cccc2Cl)c1C(=O)NC1C(=O)N2C1SC(C)(C)C2C(=O)O (centres undefined),inactive
19,C=C1C([C@@]2(C)C(OC(C)=O)CC(=O)O[C@@](C)(COC(C)=O)C2CC(=O)OC)C(OC=O)C(OC(=O)C(O)C(C)CC)[C@]2(C)C(c3ccoc3)CC(=O)C12O (some centres undefined),inactive
20,C=C1C(=O)C23C(O)C1CCC2[C@]12COC3(O)C(O)C1C(C)(C)CC[C@H]2O (some centres undefined),inactive

row,SMILES,Potency
1,CC1CCC2C(C)(C)C3CC12CC[C@]3(C)O (some centres undefined),inactive
2,C=C1C(=O)OC2C1CC/C(C)=C/CCC1(C)OC21 (centres undefined),inactive
3,O=C1C=CC2=C3c4cc(O)c(O)cc4C[C@]3(O)COC2=C1,inactive
4,COc1ccc(-c2cc(=O)c3cc(OC)ccc3o2)cc1,inactive
5,Nc1ncnc2c1[nH]c(=O)n2C1CC(O)C(CO)O1 (centres undefined),inactive
6,COc1cc2ccc(=O)oc2c(OC)c1OC,inactive
7,COc1cc(OC)c2c(=O)c(-c3ccccc3)c(C)oc2c1OC,inactive
8,COc1ccc2c(=O)ccoc2c1,inactive
9,COC(=O)CC1C(C)(C)C(=O)C2CC3C4=CC(=O)OC(c5ccoc5)[C@]4(C)CCC3[C@@]1(C)C2=O (some centres undefined),inactive
10,O=c1[nH]cnc2c1ncn2C1CC(O)C(CO)O1 (centres undefined),inactive
11,O=C(O)/C=C/C=C/c1ccccc1,inactive
12,Cc1cc(O)cc(=O)o1,inactive
13,O=C1OC(C(O)CO)C(O)=C1O (centres undefined),inactive
14,O=C(O)c1cc2ccccc2[nH]1,inactive
15,COC1=CC(=O)C=C(OC)C1=O,inactive
16,Cc1cc(=O)oc2cc(O)c(O)cc12,inactive
17,CC1CC2C(C(O)C[C@]3(C)C2CC[C@]3(O)C(=O)CO)[C@]2(C)C=CC(=O)C=C12 (some centres undefined),inactive
18,O=c1c2cc(O)c(O)cc2oc2cc(O)c(C3OC(CO)C(O)C(O)C3O)c(O)c12 (centres undefined),inactive
19,COC(=O)CC1[C@@]2(C)C[C@]34OC5(C)OC6(C7CC(=O)OC(c8ccoc8)[C@]7(C)CCC6(O5)[C@]13C)C(OC(C)=O)[C@]4(OC(C)=O)C2OC(C)=O (some centres undefined),inactive
20,Nc1ncnc2c1nc(Br)n2C1OC(CO)C(O)C1O (centres undefined),inactive
